Mito fusion act – qHTS Assay for Small Molecule Inhibitors of Mitochondrial Division or Activators of Mitochondrial Fusion. S. cerevisiae fusion-defective mutant growth rescue, CellTiterGlo 48 h. Potency, µM (titrated, usually from 46.1 µM), without a hit: top-dose growth rescue (activation), actives largely listed as activators. hit rate 0.23% among 320,000. AID 485298, 2010; note: % of control where 0% means no effect; nearly all actives have a fitted effect of over 45% in size
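S. cerevisiae fusion-defective temperature-sensitive mutants (e.g. fzo1-1, mgm1-5) grown 48 h at 37C in YPEG (ethanol/glycerol non-fermentable) medium with 23 nl compound per well; growth rescue read as CellTiterGlo luminescence.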
VP16 counter – VP16 counterscreen qHTS for inhibitors of ROR gamma transcriptional activity; Drosophila S2 Gal4-VP16 UAS-luciferase, luminescence, 20 h; Potency, µM (doses to about 53.6 µM), for the others: top-dose activity, negative = inhibition, hits mostly inhibitors; hit rate 3.5% among 310,000; AID 2546, 2010;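 note: Gal4-VP16 expression switched on by copper sulfate through the metallothionein promoter; % is set by controls: 0 for no effect and ±100 for the full control effect; nearly all actives have a fitted effect of over 50% in size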
BCR signal inh – qHTS Assay to Find Inhibitors of Chronic Active B-Cell Receptor Signaling. ABC-DLBCL IkBa-CBG/CBR reporter, luminescence ratio, 4 h. Potency, µM (highest dose often 46.1 µM), for the others: at the top dose activity change, negative = inhibition, actives largely listed as inhibitors. hit rate 0.05% among 340,000; active = well fitted inhibition curve with a large enough effect in the signal ratio, with a control signal flat, not every such curve was filed as active; inconclusive = small, poorly fitted or top-dose-only effect, or effect the other way, or a change in a side signal; the % refers to the signal ratio;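 note: plate controls were basal doxycycline-induced cells for no effect and cells given 10 µM MG132 for full effect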
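TMD8 human ABC-DLBCL cells with doxycycline-inducible IκBα–green luciferase fusion and unfused red luciferase, in 0.5% FBS medium; compounds up to 46 uM, 4 h at 37C. Green/red luminescence ratio, filter-overlap corrected, fitted to concentration-response curves.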
a7 integrin act – qHTS for Activators of Integrin-Mediated Alleviation for Muscular Dystrophy; Potency, µM (titrated, usually from 38.3 µM), without a hit: top-dose activation, actives largely listed as activators; alpha7betagal myoblasts, beta-gal FDG fluorescence, 48 h; hit rate 0.064% among 350,000;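 note: 100% = response of the positive control SU9516; nearly all actives have a fitted effect of over 60% in size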
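Alpha7betagal+/- myoblasts (passage 13) were plated 16-24 hr, then exposed to compounds (1:260 dilution of DMSO stock) for 48 hours at 37C. After MPER lysis, β-galactosidase reporter activity was read as FDG fluorescence (ex 480/em 540) after 30 minutes.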
uPA surface inh – qHTS for Inhibitors of Cell Surface uPA Generation. Potency, µM (titrated, usually from 38.3 µM), without a hit: at the top dose activity change, negative = inhibition, most hits filed as inhibitors. AID 540303, 2011. cell surface uPA generation assay, qHTS. hit rate 0.31% among 330,000; active = well fitted inhibition curve with a large enough effect; inconclusive = small, poorly fitted or top-dose-only effect; inactive = no such curve, though single readings can be large or run the other way; tested in mouse RAW 264.7 cells; note: % is set by controls: 0 for no effect and ±100 for the full control effect; nearly all actives have a fitted effect of over 55% in size
RORgamma inh – qHTS for inhibitors of ROR gamma transcriptional activity; Potency, µM (series often up to 53.6 µM), inactives show top-dose activity change, negative = inhibition, usual class: inhibitors; hit rate 5.4% among 310,000; Nuclear receptor ROR-gamma (Mus musculus), P51450; Drosophila S2 Gal4-RORgamma UAS-luciferase reporter, 20 h; note: % is set by controls: 0 for no effect and ±100 for the full control effect; nearly all actives have a fitted effect of over 60% in size
Target sequence (P51450 whole entry, looked up, the tested form may be a part): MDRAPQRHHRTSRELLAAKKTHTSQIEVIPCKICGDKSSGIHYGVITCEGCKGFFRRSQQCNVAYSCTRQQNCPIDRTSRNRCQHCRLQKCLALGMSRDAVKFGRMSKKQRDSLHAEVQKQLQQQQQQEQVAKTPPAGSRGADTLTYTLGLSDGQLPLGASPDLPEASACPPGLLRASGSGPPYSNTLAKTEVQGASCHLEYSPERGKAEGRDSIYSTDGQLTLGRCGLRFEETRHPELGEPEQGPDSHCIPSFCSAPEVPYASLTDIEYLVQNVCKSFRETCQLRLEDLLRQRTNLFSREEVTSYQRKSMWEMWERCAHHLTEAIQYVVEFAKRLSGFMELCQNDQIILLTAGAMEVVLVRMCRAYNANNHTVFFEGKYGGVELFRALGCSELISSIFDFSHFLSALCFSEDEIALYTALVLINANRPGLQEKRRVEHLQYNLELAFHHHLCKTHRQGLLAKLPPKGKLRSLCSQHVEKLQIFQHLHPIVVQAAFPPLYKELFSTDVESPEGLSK
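ROR gamma transcriptional activity was tracked as Gal4-UAS luciferase output in stably transfected Drosophila Schneider cells, with compound added 1 hr before 700 uM copper sulfate induction and a 20 hr ambient-temperature incubation.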
* marks the source's active call; other numbers are inactive results; [ ] = another dose, or the depositor's remark. Hits are enriched below; roughly 5.5% of the tested compounds scored in any of these assays. Unless noted, calls come from the whole dose curve; as a rule, active = well fitted curve in the direction sought with a large enough effect; inconclusive = small, poorly fitted or top-dose-only effect, or another doubt; inactive = no such curve, though single readings can be large; an effect the other way counts as inactive or inconclusive. Potency is the fitted concentration of half-maximal effect.

`O=C(O)c1ccccc1NC(=S)NC(=O)c1sc2ccccc2c1Cl` gave Mito fusion act -1.7%, VP16 counter 9.8%, BCR signal inh inconclusive, a7 integrin act 13.9%, uPA surface inh -3.7% and RORgamma inh 6.8%.
`Cc1ccc(-n2nc3c(=O)n(CC(=O)NCCc4ccc(Cl)cc4)nc(C)c3c2C)cc1` gave Mito fusion act -5.3%, VP16 counter 12.6µM*, BCR signal inh -6.6%, a7 integrin act -35.8%, uPA surface inh -16.3% and RORgamma inh 44.2%.
For CC(C)N=c1scc(-c2ccco2)n1/N=C/c1ccc(O)c(O)c1 the results were Mito fusion act 0.8%, VP16 counter 15.8µM*, BCR signal inh inconclusive, a7 integrin act inconclusive, uPA surface inh inconclusive and RORgamma inh 1.41µM*.
For Cc1cc(C)cc(Oc2cc(NC(=O)c3cn(C)nc3C)cc([N+](=O)[O-])c2)c1 the results were Mito fusion act 0.9%, VP16 counter 7.94µM*, BCR signal inh -9.9%, a7 integrin act -1.5% and RORgamma inh inconclusive.
CCC[C@@H]1CC2=CC(=O)CC[C@]2(C)[C@H]2CC[C@@]3(C)[C@@H](CC[C@@]34CCC(=O)O4)[C@H]12 was read as VP16 counter -2.3% and RORgamma inh 2.3%.
For Nc1ccc2nc(-c3cccnc3)[nH]c2c1 the results were Mito fusion act -0.3%, VP16 counter 7.1%, BCR signal inh -4.1%, a7 integrin act 14.8%, uPA surface inh -15.7% and RORgamma inh 30.7%.
For COC(=O)C1=NN(C(=O)c2ccccc2)C(C)(O)C1 (stereo not given) the results were Mito fusion act -2.2%, VP16 counter -6.3%, BCR signal inh 1.0%, a7 integrin act 2.2%, uPA surface inh 3.0% and RORgamma inh -16.7%.
Screening CCN(CC)c1nc(N(CC)CC)[nH]c(=O)n1 returned a7 integrin act 15.9% and uPA surface inh 0.4%.
O=[N+]([O-])c1cc(Cl)c(O)c2ncccc12 was read as Mito fusion act 13.8%, VP16 counter 1.26µM*, BCR signal inh inconclusive, a7 integrin act -65.7%, uPA surface inh -11.7% and RORgamma inh 0.708µM*.
Screening COc1ccc(N2C(=O)/C(=C/c3cccs3)NC2=S)cc1 returned Mito fusion act 0.2%, VP16 counter inconclusive, BCR signal inh -11.9%, a7 integrin act -6.9%, uPA surface inh 5.4% and RORgamma inh 10µM*.
`Cc1ccnn1CCC(=O)N1CCCC(Nc2ccc(F)c(F)c2)C1` (stereo not given) gave Mito fusion act -1.5%, VP16 counter 5.1%, BCR signal inh 3.6%, a7 integrin act -15.5%, uPA surface inh -2.5% and RORgamma inh 13.2%.
`S=C1NCN(Cc2ccco2)CN1CCc1ccccc1` gave Mito fusion act -4.0%, VP16 counter 11.2µM*, BCR signal inh -6.6%, a7 integrin act 0.0%, uPA surface inh 5.1% and RORgamma inh 2.24µM*.
Screening CC(C)(C)OC(=O)N[C@@H](Cc1ccccc1)c1nnc(S(=O)(=O)Cc2cccc(F)c2)o1 returned Mito fusion act 3.2%, VP16 counter 4.47µM*, BCR signal inh inconclusive, a7 integrin act -61.8%, uPA surface inh -14.1% and RORgamma inh 4.47µM*.
CCCCC(=O)Nc1nnc(-c2ccco2)o1 was read as Mito fusion act 3.0%, VP16 counter -9.8%, BCR signal inh inconclusive, a7 integrin act -19.6%, uPA surface inh 3.6% and RORgamma inh -10.3%.
Screening O=C(Cc1csc(NC(=O)Nc2ccc(Cl)cc2)n1)NCc1ccccn1 returned Mito fusion act 0.5%, BCR signal inh inconclusive, a7 integrin act 27.2% and uPA surface inh -3.4%.
`CCc1ccc(S(=O)(=O)NC2CC(C)(C)NC(C)(C)C2)cc1` gave Mito fusion act -2.1%, VP16 counter -4.3%, BCR signal inh -1.0%, a7 integrin act 21.7%, uPA surface inh -2.3% and RORgamma inh 2µM*.
For Cc1ccc(-c2csc3nc(SCC(N)=O)n(Cc4ccccc4)c(=O)c23)cc1 the results were Mito fusion act 12.9%, VP16 counter inconclusive, BCR signal inh 0.0%, a7 integrin act 34.7%, uPA surface inh -4.7% and RORgamma inh 11.2µM*.
`N#Cc1ccc(C[C@H](C(=O)O)N2C(=O)c3ccc(C(=O)O)cc3C2=O)cc1` gave Mito fusion act -3.7%, VP16 counter 1.7%, BCR signal inh 6.7% and RORgamma inh 3.2%.
Screening CCCn1c(/C=C/c2ccco2)nc2ccccc21 returned Mito fusion act -5.2%, VP16 counter inconclusive, BCR signal inh -5.4%, a7 integrin act -16.1%, uPA surface inh 2.7% and RORgamma inh -37.9%.
For COc1ccc(OC)c(S(=O)(=O)N(C)CC(=O)Nc2ccc3c(c2)OCO3)c1 the results were Mito fusion act 0.2%, VP16 counter 4.1%, BCR signal inh -6.6%, a7 integrin act 4.5%, uPA surface inh 3.3% and RORgamma inh inconclusive.
`COc1cc(OC)c(NC(=S)Nc2cc(Cl)cc(Cl)c2)cc1Cl` gave Mito fusion act -8.9%, VP16 counter inconclusive, BCR signal inh inconclusive, a7 integrin act -25.6%, uPA surface inh -5.6% and RORgamma inh 12.6µM*.
`O=c1oc2ccccc2c(O)c1Cc1cc(Cl)c2cccnc2c1O` gave Mito fusion act 4.3%, VP16 counter 1.12µM*, BCR signal inh inconclusive, a7 integrin act 2.2%, uPA surface inh -2.5% and RORgamma inh 0.794µM*.
`COc1cc(NC(=O)CCCn2c(=S)[nH]c3ccccc3c2=O)cc(OC)c1OC` gave Mito fusion act -8.7%, VP16 counter 0.7%[10 µM], BCR signal inh -2.0%, a7 integrin act inconclusive, uPA surface inh 1.6% and RORgamma inh inconclusive.
S=c1[nH]nc(CSCc2ccccc2Cl)n1C1CCCCC1 was read as Mito fusion act -0.2%, VP16 counter inconclusive, BCR signal inh -3.2%, a7 integrin act 6.5%, uPA surface inh 7.5% and RORgamma inh 0.501µM*.

Screening data (PubChem BioAssay)
